Test systems include RPMI-8226 leukemia; OVCAR-8 ovarian; OVCAR-5 ovarian; OVCAR-4 ovarian; SK-OV-3 ovarian; IGROV1 ovarian; OVCAR-3 ovarian; HS 578T breast; NCI/ADR-RES ovarian; T-47D breast; BT-549 breast; MDA-MB-435 melanoma; SW-620 colon; MCF7 breast; HCT-116 colon; HCC-2998 colon; KM12 colon; SR leukemia.
What all share (test): NCI-60 one-dose screen, 48 h (100 = growth as untreated, 0 = no growth, -100 = all killed)
Settings in all cases: 10 µM unless noted

Compounds without any hit were thinned out: in the full panel of roughly 83,000, 20% have a hit.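 Single-dose data. Exposure time 48 hours. Values below 10 considered active.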 Values without a mark were called inactive. Activity calls are given as the source filed them.

As for `O=C(CSc1nc2ccccc2[nH]1)Nc1ccc(-c2nc3ccccc3s2)c(Cl)c1`, the growth in the assay on RPMI-8226 leukemia was 28.9%; in the assay with OVCAR-8 ovarian, -9.6% (active); with OVCAR-5 ovarian, 20.4%; in the assay on OVCAR-4 ovarian it was -39.8% (active); in the assay with SK-OV-3 ovarian, 12.4%; in the assay with IGROV1 ovarian, -52.3% (active). Besides, the growth in the assay on OVCAR-3 ovarian is -17.2% (active); in the assay on HS 578T breast it was 65.2%; with NCI/ADR-RES ovarian, 9.5% (active); with T-47D breast, -12.7% (active); in the assay with BT-549 breast, 47.4%; in the assay with MDA-MB-435 melanoma, 13.2%. Besides, the growth was 22.1% in the assay on SW-620 colon, 6.26% (active) in the assay with MCF7 breast, -90.2% (active) in the assay on HCT-116 colon and 95.3% in the assay with HCC-2998 colon.

As to `COc1ccc(/C=C/c2c(C(C)=O)c(C)nc3ccccc23)cc1`, the growth in the assay with RPMI-8226 leukemia was 60.2%; in the assay on OVCAR-8 ovarian it was 85.2%; with OVCAR-5 ovarian, 77%; with OVCAR-4 ovarian it was 70.1%; in the assay with SK-OV-3 ovarian it was 80.8%; in the assay with IGROV1 ovarian it was 76.7%. For the same compound, the growth in the assay on OVCAR-3 ovarian was 97.6%; with HS 578T breast it was 106%; with NCI/ADR-RES ovarian it was 86.6%; in the assay with T-47D breast, 39.5%; in the assay on BT-549 breast, 61.6%; with MDA-MB-435 melanoma, 69.1%. Moreover, the growth is 86.8% with SW-620 colon; 85.8% in the assay with MCF7 breast; 70.8% in the assay on HCT-116 colon; 93.3% with HCC-2998 colon; 93% in the assay with KM12 colon.

On to `COc1ccc(-c2ccc(-c3ccc(-c4ccc(C(=N)N)cc4)s3)s2)cc1OC`, for which the growth with SR leukemia is 6.75% (active); with OVCAR-8 ovarian it was 101%; in the assay with OVCAR-5 ovarian, -12.2% (active); with OVCAR-4 ovarian it was -53.2% (active); in the assay on IGROV1 ovarian, 15.7%; with OVCAR-3 ovarian, -64.9% (active). The growth with HS 578T breast was 89.6%; in the assay on NCI/ADR-RES ovarian, 84%; with T-47D breast it was 28.5%; in the assay on BT-549 breast, 98.3%; in the assay with MDA-MB-435 melanoma, 88.2%; with SW-620 colon, -40.8% (active). Besides, the growth was 27.5% with HCT-116 colon, -68.6% (active) in the assay with HCC-2998 colon and -42.5% (active) in the assay on KM12 colon.

With `COc1ccc(-n2c(=S)sc3c(Cl)nc(C)nc32)c(OC)c1`, the growth with RPMI-8226 leukemia was 22.6%; with OVCAR-8 ovarian, 0.172% (active); with OVCAR-5 ovarian it was 87%; in the assay on OVCAR-4 ovarian it was 95.6%; in the assay on SK-OV-3 ovarian, 80.1%; in the assay on IGROV1 ovarian, -17.3% (active). In addition, the growth is -20.7% (active) with OVCAR-3 ovarian; 72.6% with HS 578T breast; 78.5% in the assay on NCI/ADR-RES ovarian; 51.3% in the assay on T-47D breast; 90.8% in the assay with BT-549 breast; 30.9% in the assay with MDA-MB-435 melanoma. Further, the growth was 45.4% in the assay on SW-620 colon; 13.8% in the assay with MCF7 breast; 0.658% (active) in the assay on HCT-116 colon; 35.4% in the assay on HCC-2998 colon; 25.4% with KM12 colon.

For `COc1ccc(NC(=O)c2c(Nc3ccc(OC)cc3OC)n[nH]c2N)c(OC)c1`, the growth in the assay on RPMI-8226 leukemia was 91%; in the assay on OVCAR-8 ovarian, 96.4%; in the assay on OVCAR-5 ovarian, 96.3%; in the assay on OVCAR-4 ovarian, 102%; with SK-OV-3 ovarian, 92%; with IGROV1 ovarian, 93.7%. Also, the growth with OVCAR-3 ovarian was 106%; with HS 578T breast it was 96%; with NCI/ADR-RES ovarian, 101%; in the assay with T-47D breast, 83%; with BT-549 breast, 93.7%; with MDA-MB-435 melanoma it was 95.2%. The growth was 102% in the assay with SW-620 colon; 76.4% with MCF7 breast; 90.1% in the assay with HCT-116 colon; 107% with HCC-2998 colon; 102% in the assay with KM12 colon.

For `COc1ccc(C2C=C(c3ccc(Cl)cc3)N=C3SC=C(C)N32)c(Br)c1` (stereo not drawn), the growth in the assay on RPMI-8226 leukemia was 14.9%; with OVCAR-8 ovarian it was 18.6%; with OVCAR-5 ovarian, 67%; in the assay on OVCAR-4 ovarian it was 48.1%; in the assay on SK-OV-3 ovarian, 35.3%; with IGROV1 ovarian, 46.1%. The growth in the assay on OVCAR-3 ovarian was 10.8%; in the assay on HS 578T breast, 56.3%; in the assay with NCI/ADR-RES ovarian it was 33.2%; with T-47D breast it was 39.3%; with BT-549 breast, 19.7%; with MDA-MB-435 melanoma, 9.2% (active). The growth with SW-620 colon was 24.2%; with MCF7 breast it was 10.2%; in the assay on HCT-116 colon, 16%.

In the case of `CCN(CC)c1ccc(C(=N)c2ccc(N(CC)CC)cc2)cc1`, the growth with RPMI-8226 leukemia is -32.1% (active); in the assay with OVCAR-8 ovarian, -8.61% (active); in the assay with OVCAR-5 ovarian it was -22.1% (active); with OVCAR-4 ovarian, 12.7%; with SK-OV-3 ovarian it was -36.6% (active); with IGROV1 ovarian, -24.8% (active). Further, the growth is -38.3% (active) with OVCAR-3 ovarian; -47.2% (active) with HS 578T breast; -49.9% (active) in the assay on NCI/ADR-RES ovarian; -27.9% (active) with T-47D breast; 8.11% (active) in the assay on BT-549 breast; -35.2% (active) in the assay with MDA-MB-435 melanoma. The growth with SW-620 colon was -21% (active); in the assay with MCF7 breast it was -18.9% (active); in the assay on HCT-116 colon, -60.1% (active); in the assay on HCC-2998 colon, -74.5% (active); with KM12 colon, -38.2% (active).

With `O=C(Nc1ccc2c(c1)OCO2)C(=O)c1c[nH]c2cc(F)ccc12`, the growth with RPMI-8226 leukemia is 64%; with OVCAR-8 ovarian, 59%; in the assay on OVCAR-5 ovarian it was 77.6%; with OVCAR-4 ovarian it was 50.7%; in the assay with SK-OV-3 ovarian, 59.7%; in the assay on IGROV1 ovarian, 59.6%. The growth in the assay on OVCAR-3 ovarian was 50.5%; in the assay with HS 578T breast it was 50.1%; with NCI/ADR-RES ovarian, 47.6%; in the assay with T-47D breast, 46.7%; in the assay on BT-549 breast, 70.3%; in the assay with MDA-MB-435 melanoma, 34.7%. Moreover, the growth with SW-620 colon was 34.3%; in the assay with MCF7 breast it was 57.7%; with HCT-116 colon, 56.7%; in the assay on HCC-2998 colon, 25.3%; with KM12 colon, 27.1%.

With `C=C[C@@H]1C[C@H](O)Cc2ccccc2N1`, the growth is 89.9% in the assay on RPMI-8226 leukemia; 103% with OVCAR-8 ovarian; 106% in the assay with OVCAR-5 ovarian; 113% with OVCAR-4 ovarian; 114% in the assay with SK-OV-3 ovarian; 124% in the assay with IGROV1 ovarian. The growth with OVCAR-3 ovarian is 125%; in the assay on HS 578T breast, 104%; in the assay with NCI/ADR-RES ovarian, 106%; in the assay on T-47D breast it was 118%; in the assay on BT-549 breast it was 113%; in the assay with MDA-MB-435 melanoma, 107%. The growth in the assay with SW-620 colon was 105%; in the assay with MCF7 breast, 105%; in the assay on HCT-116 colon, 113%; with HCC-2998 colon it was 99.6%; in the assay on KM12 colon, 109%.

These data come from PubChem BioAssay (NCI).
